Screening data (PubChem)
In the library only some 11% were active in any assay of this set; here they are far more common.
NIH3T3 tox – NIH 3T3 cell cytotoxicity; NIH 3T3 viability, CellTiter-Glo ATP luminescence, 48-72 h; Potency, µM (titrated, usually from 96.7 µM), for the others: at the top dose activity change, negative = cytotoxicity, usual class: inhibitors; actives 4.3% (n = 94,000); further: nearly all actives have a fitted effect of over 55% in size
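Cytotoxicity is measured as loss of cellular ATP: NIH 3T3 cells (400/well) are exposed to compound for 48 or 72 hr at 37 °C, then CellTiter-Glo luminescence is imaged after 10 min at room temperature.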
Luciferase inh – blocks purified firefly luciferase enzyme activity. P08659. purified P. pyralis luciferase, luminescence, biochemical. Potency, µM (titrated, usually from 115 µM), most hits filed as inhibitors. actives 2.5% (n = 76,000). AID 1347043; further: nearly all actives have a fitted effect of over 65% in size
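FLuc 10nM, D-luciferin 10uM, ATP 10uM, Mg acetate 10mM, Tris acetate pH 7.5, Tween/BSA; cpd qHTS; enzyme added last; CCD luminescence.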
HEK293 tox – kills HEK 293 cells; actives 6.6% (n = 94,000); HEK 293 viability, ATP luminescence (CellTiter-Glo), 48-72 h; Potency, µM (top dose mostly 115 µM), for inactives: at the highest dose activity change, negative = cytotoxicity, most hits filed as inhibitors; further: nearly all actives have a fitted effect of over 60% in size
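Luminescence from cellular ATP, measured with CellTiter-Glo, indicates HEK 293 viability. Cells plated at 250 cells/well are treated with compound for 48 or 72 hr at 37 degree Celsius before reagent addition.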
NPR1 antag – human Npr1 receptor antagonism; P16066; HEK293 hNpr1 GloSensor cGMP, ANP-stimulated luminescence; Potency, µM (titrated, usually from 46.3 µM), inactives show top-dose activity change, negative = inhibition, hits mostly inhibitors; actives 1.6% (n = 76,000); calls by dose curve; further: nearly all actives have a fitted effect of over 60% in size
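Compound pre-incubated 30 min at room temperature on GloSensor-loaded HEK293 cells stably carrying hNpr1 and the pGS-40F cGMP biosensor. Stimulation uses hNppA at 0.1 nM final; luminescence is taken at baseline and 20 min post-agonist.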
Numbers without * were called inactive; i = inactive; u = inconclusive; x = no result shown; [ ] = dose if it differs, or a comment. Unless noted, the call rests on the fitted dose curve; in most records, active means well fitted curve in the direction sought with a large enough effect; inconclusive means small, poorly fitted or top-dose-only effect, or another doubt; inactive means no such curve, though single readings can be large; an effect the other way counts as inactive or inconclusive. On the % scale 0 is the no-effect control and ±100 the full control effect; potency means the concentration at half of the fitted maximal effect.

SMILES	NIH3T3 tox	Luciferase inh	HEK293 tox	NPR1 antag
CN(C)c1cccc(C(=O)NCC2CCN(c3cc(-c4ccc(Cl)cc4)[nH]n3)CC2)c1	40µM*	u	u	-27%
Cc1cccc(-n2nc(C)c(CCC(=O)N(C)C(C)C)c2Oc2ccccc2)c1	16µM*	i	40µM*	-27%
O=C(Cc1ccc(F)cc1)NCCNC(=O)c1ccc(-c2cncnc2)cc1	-14%	x	-5%	x
COc1ccc(CNC(=O)C2CCCN2Cc2ccc(-c3cccc(OC)c3)cc2)cc1 (stereo not given)	40µM*	x	32µM*	x
CC(=O)N1CCN(C(=O)C[C@@H]2C[C@@H](C(C)C)[C@H](CNC(=O)c3cncnc3)C=C2C)CC1	1%	i	2%	4%
Cc1ccc(C(=O)N2CCC3(CNc4ccccc4[S+](=O)([O-])N3)C2)cc1 (stereo not given)	u	i	u	1%
CN1C[C@@H](NC(=O)CCC(=O)O)C[C@H]1c1nc(-c2ccc3ccccc3c2)no1	-30%[174 µM]	32µM*	-6%[172 µM]	1%[70.6 µM]
COC(=O)c1cccc(NC(=O)c2ccc3c(c2)N(C)C2CCCCCN2C3=O)c1 (stereo not given)	45µM*	u	u	u
COc1ccc(S(=O)(=O)NC[C@@H]2C=C(C)[C@H](CC(=O)NCc3ccc(C#N)cc3)C[C@H]2C(C)C)cc1	25µM*	i	u	-9%
C[S+](=O)([O-])N1CCC(c2nnc3n2C(C(=O)NC2CCCCCC2)CC3)CC1 (stereo not given)	u	x	-1%	x
CC(C)CN1C(=O)CCc2cc(NC(=O)c3ccc4c(c3)OCO4)ccc21	u	u	40µM*	-13%
COCC(=O)N[C@H]1C[C@@H](Cc2cc(-c3ccc(F)cc3)on2)C1(C)C	u	i	u	u
COCc1ccc2c(c1)c(OC(C)(C)C(=O)Nc1cc(C)nn1C)nn2Cc1cccnc1	40µM*	i	i	1%
COc1cccc(-c2cc(-c3ccccc3OC)nc3c(C)noc23)c1	u	i	u	11%[70.6 µM]
COc1cccc(-c2ccccc2NC(=O)C2CCN(Cc3cc(F)ccc3F)CC2)c1	u	i	22µM*	u
COc1ccc(-c2noc([C@@H](C)NC(=O)c3nc4ccccc4s3)c2C(=O)O)cc1	-13%	u	u	-2%
Cc1ccc(C(=O)N2CCCN(c3cc(-c4ccc(Cl)cc4)[nH]n3)CC2)cc1C	35µM*	i	u	-22%
O=C(NC1CCN(c2cc(-c3ccc(F)cc3)[nH]n2)CC1)c1ccc2[nH]ccc2c1	25µM*	i	u	-16%
C[C@@]12CO[C@@H](Cc3ccccc3)O[C@@H]1CC[C@]1(C)[C@@H]2CC[C@@H](O)[C@H]1CC(=O)N1CCCC1	-20%	i	i	-3%
O=C(NCCNC(=O)c1cccc(Cl)c1)c1ccc(-c2cccc(C(F)(F)F)c2)cc1	-4%	x	-2%	x
CCOc1cccc2c1OC[C@@H]1CN(CC)C(=O)CCN(C(=O)COc3ccccc3)[C@H]21	u	x	-25%	x
CCN1CCN(C(=O)c2cn3cc(-c4ccc(F)cc4)sc3n2)CC1	-25%	x	2%	x
COc1ccccc1CN[C@H]1Cc2ccc(cc2)Nc2cc(ccc2OC)C[C@H](C(=O)NCc2ccccc2)N(C)C1=O	u	i	40µM*	3%
Cc1ccc(-c2cc3c(=O)n(CCNC(=O)c4ccc(N(C)C)cc4)ccn3n2)cc1C	i	i	-3%	1%
COCCNC(=O)[C@H]1C[C@H](Oc2ccccc2)CN1C(=O)c1cccc(OC)c1	4%	i	i	-4%
SMILES	NIH3T3 tox	Luciferase inh	HEK293 tox	NPR1 antag
Cn1ncc2c(C(=O)NCc3ccc(F)cc3)cc(-c3ccc(Cl)nc3)nc21	u	x	40µM*	x
Cc1cccc(-c2nc3ccc(C(=O)NC4CCCCCC4)cc3o2)n1	u	x	79µM*	x
CN(Cc1ccc(F)cc1)c1ccc2ncc(Nc3cccc(O)c3)n2n1	u	i	63µM*	u
CCC1(N2CCN(S(=O)(=O)c3ccc(F)c(C)c3)CC2)CCN(C(=O)NC)C1 (stereo not given)	u	i	-15%	-3%
C#CCNC(=O)c1cc(-c2cccc(C(F)(F)F)c2)nc2c1cnn2C	10µM*	x	u	x
Cc1ccc(C(=O)N2CCC(C(=O)N3CCC(N4CCCC4=O)CC3)CC2)cc1	-24%	x	-8%	x
Cc1cc(C)cc(-c2ccc(CN3CCCC3C(=O)NCc3ccc4c(c3)OCO4)cc2)c1 (stereo not given)	35µM*	x	50µM*	x
C[S+](=O)([O-])NC1CCN(c2ccc3nnc(-c4ccccc4)n3n2)CC1	-7%	x	-5%	x
Cc1cccc(CN2CCCC3(CCN(c4cc(C)c5ccccc5n4)C3)C2=O)c1 (stereo not given)	u	i	35µM*	-29%
Cc1nc2c(c(-c3ccc(Cl)cc3)n1)CCN(C(=O)c1cccc(Cl)c1)CC2	u	i	u	u
CS(=O)(=O)c1ccc(CN2C[C@@H]3C[C@H]2C(=O)N(Cc2ccc(OC(F)(F)F)cc2)c2ccccc2O3)cc1	32µM*	i	32µM*	-28%
CC(C)CCNC(=O)CCC1CCN(C(=O)c2ccccc2F)CC1	-28%	28µM*	-22%	-3%
O=C(NCc1ccc(F)cc1F)C1CCCCN1Cc1ccc(-c2ccsc2)cc1 (stereo not given)	u	x	28µM*	x
COc1cccc(-c2noc(CC3CCN(C(=O)c4cc(OC)c(OC)c(OC)c4)CC3)n2)c1	u	i	45µM*	-18%
O=C(NC1CCCCC1)c1nc2sccn2c1-c1cccc(C(F)(F)F)c1	-17%	x	u	x
c1ccc(CN2CCNc3cnc(-c4ccc(N5CCOCC5)cc4)cc3C2)cc1	u	20µM*	50µM*	28µM*
Cc1noc(-c2ccc(OC3CN(C(=O)c4sccc4C)C3)cc2)n1	u	i	u	u
Cc1nc(C2CC23CCN(C(=O)Nc2ccc4c(c2)OCCO4)CC3)no1 (stereo not given)	-32%	x	-24%	x
Cc1ccc(-n2cc(CN3CCN4CCCC4C3)c(-c3cccc(C)c3)n2)cc1 (stereo not given)	25µM*	u	28µM*	-3%
CN(c1ccccc1)c1cc(=O)c2ccnc(-c3cncnc3)c2o1	79µM*	i	-1%[172 µM]	7%[70.6 µM]
CCn1cnnc1-c1nn(C)c2c1CN(C(=O)c1[nH]nc3c1CCc1cc(OC)ccc1-3)CC2	-17%	i	-15%	-7%
CC(C)NS(=O)(=O)c1ccc2c(c1)nc(-c1cc(C(C)(C)C)[nH]n1)n2C(C)C	u	i	45µM*	-1%
Cc1noc2c(NCCN(C)C)cc(-c3ccc(Cl)cc3)nc12	25µM*	i	45µM*	2%[70.6 µM]
Cc1nc(CN2CCN(CC3(O)CNCCOC3)CC2)cs1 (stereo not given)	0%	i	-21%	-4%
CC(C)CNc1ccc2c(n1)C(C)(C(=O)NCCc1cnc[nH]1)CN(Cc1ccccc1)C2 (stereo not given)	32µM*	i	u	3%
O=C(NCc1ccc(F)cc1)c1nn(CCOc2ccccc2)c2c1CNCC2	u	x	40µM*	x
c1ccc2c(CN3CCC[C@H]3c3nc(-c4ccc(OC5CCCCC5)nc4)no3)c[nH]c2c1	32µM*	i	35µM*	-29%
Cc1noc(C)c1C(=O)N1CCC2(CC1)CN(C(=O)c1ccc(Cl)cc1)CCO2	6.3µM*	x	0%	x
O=C(c1ccc2nnc(-c3ccc(Cl)cc3Cl)n2c1)N1CCOCC1	-7%	x	i	x
